Bioassay records as filed in PubChem BioAssay.
Sampled rows, rich in hits. Any-hit rate of the full collection: about 4.8%.
Mot1-301 SUMO = SUMOylation pathway inhibition by Mot1-301 growth rescue. S. cerevisiae Mot1-301 growth rescue, ATP luminescence, 38.5C; percent above DMSO median, 100 means doubled. growth rescue, % at 18.8 µM. 1% of 320,000 active;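 active = every valid replicate shows activation above 250% relative to neutral control wells; inactive = the rest, any valid replicate at or below 250%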;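 also: OY570 slx delta 5 strain wells were the positive control but not used for scaling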
ALR H2O2 inh = inhibitors of human sulfhydryl oxidase ALR. P55789. purified ALR, DTT oxidation, H2O2 HRP-luminol luminescence. inhibition, % (no concentration beside the values). 3.8% of 290,000 active;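 active = mean replicate inhibition above about 79%, with every replicate also reaching it, limit read from the data; inconclusive = only one of the two criteria met; inactive = mean below limit and not every replicate reaching it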
Target sequence (P55789 whole entry, looked up): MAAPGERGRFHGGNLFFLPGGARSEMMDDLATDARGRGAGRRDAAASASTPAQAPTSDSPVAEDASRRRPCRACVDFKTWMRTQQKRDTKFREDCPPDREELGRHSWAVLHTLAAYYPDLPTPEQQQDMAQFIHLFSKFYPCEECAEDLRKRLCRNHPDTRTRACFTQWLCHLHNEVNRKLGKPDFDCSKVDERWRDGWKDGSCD
HIF activator = HIF pathway transcriptional activation; AID 1910; 0.32% of 300,000 active; activation, % at 7.5 µM (by protocol); U2OS HRE-luciferase reporter, luminescence; normalized: DMSO 0%, desferrioxamine 100%;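 active = mean activation of at least 10% of the iron chelator positive control signal, with at least half of replicates also reaching 10%; inconclusive = mean and replicate majority disagree about reaching 10%; inactive = mean and most replicates under 10%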
AI-2 QS modul = modulators of Vibrio harveyi AI-2 quorum sensing system; activity change, % at 7.5 µM; 0.4% of 300,000 active; AID 2094; Vibrio harveyi JMH597 AI-2 luminescence/OD600 ratio, 9 h; stronger effect = lower value; strain lacks LuxN and CqsS sensors; 0 = neutral-control median; in the data active = activity change below about -75%, passing the limit was not always enough; inconclusive = no clear call, values can overlap the other calls;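 also: luminescence divided by OD600 gain over 9 h not by final OD600 alone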
Starred values were filed as active, the others as inactive; ? = inconclusive; . = not tested or not shown; + = active, no number.

SMILES	Mot1-301 SUMO	ALR H2O2 inh	HIF activator	AI-2 QS modul
Nc1cc(=O)[nH]c(SCc2csc(-c3ccccc3)n2)n1	0	99*	0	31
CCN1CCN(CCNC(=O)CSCc2nc(-c3ccc(OC)c(OC)c3)oc2C)CC1	2	99*	0	5
CC(/C=C1\SC(=S)N(CCC(=O)Nc2ccc(O)cc2)C1=O)=C\c1ccccc1	-7	-7	0	39
CC(Oc1ccccc1)C(=O)N1CCN=C1SCc1ccc(F)cc1 (stereo unspecified)	0	96*	0	13
CC(=O)c1ccccc1OCCCCN1CCCCC1	-1	-4	-1	13
O=C(NC1CCCC1)c1cc(-c2cccs2)on1	1	-8	32*	7
O=c1c(C(c2ccc(O)cc2)c2c(O)nc3n(c2=O)CCS3)c(O)nc2n1CCS2	220	.	0	18
O=C(N/N=C/c1ccsc1)c1c[nH]c2ccccc12	5	-1	3	23
COc1ccc(NC(=O)CCCN2C(=O)C(c3ccccc3)Oc3cccnc32)c(OC)c1 (stereo unspecified)	339*	-2	0	12
CN(C)c1ccc(/C=N/NS(=O)(=O)c2ccc(Br)cc2)cc1	.	90*	-2	-92*
CCOC(=O)C(=CNc1ccc(C(F)(F)F)cc1)C(=O)OCC	-18	29	0	21
O=C(COC(=O)/C=C/c1cnc2ccccc2n1)NCC(F)(F)F	-3	91*	0	17
Cc1nc2ccccc2n1CC(=O)c1ccc(O)c(O)c1	-8	98*	.	.
COc1ccc(-c2csc(C3=C(O)CN(CCCN4CCCC4=O)C3=N)n2)cc1OC	1	96*	1	11
COc1cccc(C(=O)COC(=O)c2cccs2)c1	-3	3	2	-27
CC1(C(=O)OCC(=O)Nc2nc(-c3ccc(F)c(F)c3)cs2)CC1(Cl)Cl (stereo unspecified)	37	0	0	45
CN(C)CCNC(=O)c1ccc2c(c1)N(Cc1ccc(F)cc1)CCS2	-20	99*	0	-3
O=C(Nc1ccn(Cc2c(F)c(F)cc(F)c2F)n1)c1ccc(COc2ccccc2Cl)cc1	-2	1	-1	7
CC(/C=C1\SC(=S)N(NS(=O)(=O)c2ccccc2)C1=O)=C\c1ccccc1	10	98*	-1	42
COc1ccc(-c2nc3cc(C)ccn3c2NCC2CCCO2)cc1OC (stereo unspecified)	-20	74	0	9
Cc1cc(C(=O)Nc2ccc(S(=O)(=O)Nc3onc(C)c3C)cc2)c(C)o1	-12	84*	0	37
CN(CCOc1ccccc1)CC(O)COc1ccccc1 (stereo unspecified)	220	-10	0	8
Fc1ccc(Nc2ncnc3sc4c(c23)CCC4)cc1F	-31	1	1	57
CCn1c(C)nc2cc(NC(=O)Nc3cccc(C(C)=O)c3)ccc21	-6	2	-4	15
COc1ccc2c(C)cc(SCC(=O)NC3CCCC3)nc2c1	-5	.	.	.
SMILES	Mot1-301 SUMO	ALR H2O2 inh	HIF activator	AI-2 QS modul
Cc1cc(C)cc(NC(=O)CSc2nnc(CNC(=O)c3ccco3)n2C)c1	-11	-3	.	.
NS(=O)(=O)c1ccc(CCNC(=O)CSCC(=O)Nc2ccc(Cl)cc2)cc1	53	-1	.	.
COc1ccc(C2Nc3ccccc3NC3=C2C(=O)CC(C)(C)C3)cc1OC (stereo unspecified)	4	73	1	-3
CCOC(=O)SC1=N/C(=C\c2ccc(N(C)C)cc2)C(=O)S1	804	84*	-1	62
Clc1cc(NCc2cccs2)ccc1N1CCOCC1	7	97*	4	5
COc1ccc(CCNc2nc(-c3ccc(NC(C)=O)cc3)cs2)cc1OC	7	97*	1	5
CC(Sc1nc2ccccc2s1)C(=O)N1CCOCC1 (stereo unspecified)	1	99*	1	14
COc1ccc(-n2nc(C(=O)NCC(=O)N3CCCC3)c3ccccc3c2=O)cc1Cl	39	7	0	13
COc1ccc(N2CCN(CC(O)COc3ccc(C)c(C)c3)CC2)cc1 (stereo unspecified)	11	97*	0	10
O=C(CN1C(=O)NC2(CCCC2)C1=O)NCCc1ccc(F)cc1	-6	-3	.	.
CC(C)N(CCn1c(SCC(=O)Nc2cccnc2Cl)nc2ccccc2c1=O)C(C)C	11	.	.	.
O=C(CN1CCN(Cc2ccccc2Cl)CC1)N/N=C/c1cccs1	3	.	-1	19
Nc1ccc(-c2nc3ccc(N)cc3[nH]2)cc1	-1	98*	-1	6
Cc1ccc(N=Nc2c(N)[nH]n3c(=O)cc(C)nc23)cc1	-14	97*	0	11
CSc1nc(N(C)NC(=O)c2ccc(Cl)cc2)c2ccccc2n1	334*	5	1	11
CCCN1CCC(=O)N([C@H](CSc2ccc(OC)cc2)CC(C)C)CC1	11	99*	2	4
CC(=O)Nc1sc2c(c1C#N)CCC2	2	.	0	28
CC1(C)SC(=S)N(/N=C/c2ccc(O)cc2)C1N(O)C(=O)Nc1ccc([N+](=O)[O-])cc1 (stereo unspecified)	-13	81*	-1	31
O=C(NCc1cccs1)C1CCN(S(=O)(=O)c2cccc3cccnc23)CC1	6	95*	.	14
CCC(=O)n1nc(NCc2ccc(OC)c(OC)c2)nc1NCc1ccc(OC)c(OC)c1	109	-1	227*	21
O=C(CCCn1c(=S)[nH]c2cc3c(cc2c1=O)OCO3)N1CCN(C2CCCCC2)CC1	-10	83*	0	24
Cc1ccc(NC(=S)c2ccc(N(C)C)cc2)cc1	-4	14	-1	7
COc1ccc(NC(=O)c2ccccc2NS(=O)(=O)c2ccc(C)cc2)c([N+](=O)[O-])c1	823*	-5	0	3
CC1CN(C(=O)c2ccccc2Nc2ccc(SC(F)F)cc2)CC(C)O1 (stereo unspecified)	-21	99*	-1	13
COc1cc(C2Nn3c(nnc3-c3ccccc3OC)S2)ccc1O (stereo unspecified)	1	99*	0	17
SMILES	Mot1-301 SUMO	ALR H2O2 inh	HIF activator	AI-2 QS modul
CCOc1ccc(CCNC(=O)COC(=O)CSc2ccccc2C)cc1OCC	10	-1	-1	18
Cn1cc(SCC(=O)Nc2ccc3c(c2)OCCO3)c2ccccc21	17	99*	1	38
CCc1noc(C)c1C(=O)Nc1nc2c(C)cccc2s1	.	.	1	6
C/C(=C\C(=O)c1ccc(F)cc1)NCc1ccc2c(c1)OCO2	5	1	0	3
COc1ccccc1C1CC(=O)NC(SCC(=O)Nc2ccccc2)=C1C#N (stereo unspecified)	.	.	0	24
COC(=O)C1=C(Nc2cc(Cl)cc(Cl)c2)CSC1	9	99*	0	1
C/C(N)=C(/C#N)C(=O)COC(=O)c1cc2c(s1)CCC(C)C2 (stereo unspecified)	18	96*	2	-14
CCOc1ccc(C(=O)CSCC(=O)O)cc1	-10	98*	0	3
CCc1ncc(CN2CCCCC2C(=O)Nc2ccc(Oc3ccccc3)nc2)cn1 (stereo unspecified)	20	3	0	13
Cc1ccc(NC2CCCN(C(=O)CSc3ccncc3)C2)cc1C (stereo unspecified)	39	98*	0	31
